# Experiments:
# [1] = molecular target: T1, Ephrin type-A receptor 3 (Homo sapiens) (UniProt P29320); settings: at 10 µM
# T1 sequence (whole entry): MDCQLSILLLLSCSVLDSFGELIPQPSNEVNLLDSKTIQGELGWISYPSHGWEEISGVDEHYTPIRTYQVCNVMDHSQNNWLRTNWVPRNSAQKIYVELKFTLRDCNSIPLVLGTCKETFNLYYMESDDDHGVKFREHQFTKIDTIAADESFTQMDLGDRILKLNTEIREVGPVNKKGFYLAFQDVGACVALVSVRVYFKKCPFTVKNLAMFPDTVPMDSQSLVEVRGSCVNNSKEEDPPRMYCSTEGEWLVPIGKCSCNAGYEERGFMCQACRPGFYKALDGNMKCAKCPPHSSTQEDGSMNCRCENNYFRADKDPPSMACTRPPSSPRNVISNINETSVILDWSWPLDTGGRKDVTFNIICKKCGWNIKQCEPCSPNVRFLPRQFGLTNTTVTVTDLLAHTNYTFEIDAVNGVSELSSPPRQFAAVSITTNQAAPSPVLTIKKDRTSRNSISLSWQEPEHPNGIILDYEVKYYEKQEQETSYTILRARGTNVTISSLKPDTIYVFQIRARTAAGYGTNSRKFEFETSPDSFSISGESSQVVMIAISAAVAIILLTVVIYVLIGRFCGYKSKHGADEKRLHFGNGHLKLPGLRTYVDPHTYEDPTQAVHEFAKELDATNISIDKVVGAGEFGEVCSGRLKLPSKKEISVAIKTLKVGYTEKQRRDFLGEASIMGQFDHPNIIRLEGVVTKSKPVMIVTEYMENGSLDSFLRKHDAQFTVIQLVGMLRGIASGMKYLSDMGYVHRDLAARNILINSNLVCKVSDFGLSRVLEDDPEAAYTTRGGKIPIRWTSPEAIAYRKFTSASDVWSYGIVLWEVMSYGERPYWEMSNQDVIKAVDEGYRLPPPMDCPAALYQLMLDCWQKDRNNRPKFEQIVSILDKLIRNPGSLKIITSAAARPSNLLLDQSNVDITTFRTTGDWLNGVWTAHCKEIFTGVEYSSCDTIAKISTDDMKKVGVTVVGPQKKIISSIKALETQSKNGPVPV
# [2] = molecular target: Ephrin type-A receptor 4 (Homo sapiens) (UniProt P54764); settings: at 1 µM
# [3] = molecular target: Ephrin type-A receptor 4 (Homo sapiens) (UniProt P54764); settings: at 10 µM
# [4] = molecular target: Ephrin type-A receptor 5 (Homo sapiens) (UniProt P54756); settings: at 1 µM
# [5] = molecular target: Ephrin type-A receptor 5 (Homo sapiens) (UniProt P54756); settings: at 10 µM
# [6] = molecular target: Ephrin type-A receptor 7 (Homo sapiens) (UniProt Q15375); settings: at 1 µM
# [7] = molecular target: Ephrin type-A receptor 7 (Homo sapiens) (UniProt Q15375); settings: at 10 µM
# [8] = molecular target: T2, Ephrin type-A receptor 8 (Homo sapiens) (UniProt P29322); settings: at 1 µM
# T2 sequence (whole entry): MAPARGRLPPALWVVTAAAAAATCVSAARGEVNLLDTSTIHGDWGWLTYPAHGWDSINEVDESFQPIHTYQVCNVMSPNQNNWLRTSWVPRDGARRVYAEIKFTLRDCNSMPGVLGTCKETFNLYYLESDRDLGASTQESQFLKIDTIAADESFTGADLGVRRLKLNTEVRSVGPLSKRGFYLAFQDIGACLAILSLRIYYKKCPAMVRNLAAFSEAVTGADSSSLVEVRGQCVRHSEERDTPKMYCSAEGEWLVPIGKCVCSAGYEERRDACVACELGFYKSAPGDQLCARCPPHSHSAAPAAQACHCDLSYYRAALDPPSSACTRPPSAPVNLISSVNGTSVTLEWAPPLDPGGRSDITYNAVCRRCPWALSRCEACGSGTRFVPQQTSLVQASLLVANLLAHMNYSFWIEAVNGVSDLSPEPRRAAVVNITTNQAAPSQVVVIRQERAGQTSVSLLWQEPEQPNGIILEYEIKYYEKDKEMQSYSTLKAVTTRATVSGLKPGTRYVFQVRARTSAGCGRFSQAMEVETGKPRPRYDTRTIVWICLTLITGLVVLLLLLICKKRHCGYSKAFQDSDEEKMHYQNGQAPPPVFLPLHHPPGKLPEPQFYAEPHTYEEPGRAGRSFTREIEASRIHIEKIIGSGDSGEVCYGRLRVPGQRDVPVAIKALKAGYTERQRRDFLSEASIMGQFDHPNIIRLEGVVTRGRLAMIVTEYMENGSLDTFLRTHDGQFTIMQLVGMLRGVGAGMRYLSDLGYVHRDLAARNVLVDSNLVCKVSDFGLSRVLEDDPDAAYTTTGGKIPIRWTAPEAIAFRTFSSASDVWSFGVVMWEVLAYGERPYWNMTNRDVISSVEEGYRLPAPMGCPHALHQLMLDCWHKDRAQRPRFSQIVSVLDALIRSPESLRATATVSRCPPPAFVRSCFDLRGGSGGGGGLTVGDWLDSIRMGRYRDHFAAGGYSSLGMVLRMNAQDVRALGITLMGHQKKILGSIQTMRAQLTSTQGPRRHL
# [9] = molecular target: T2, Ephrin type-A receptor 8 (Homo sapiens); settings: at 10 µM
# [10] = molecular target: T3, Ephrin type-B receptor 1 (Homo sapiens) (UniProt P54762); settings: at 1 µM
# T3 sequence (whole entry): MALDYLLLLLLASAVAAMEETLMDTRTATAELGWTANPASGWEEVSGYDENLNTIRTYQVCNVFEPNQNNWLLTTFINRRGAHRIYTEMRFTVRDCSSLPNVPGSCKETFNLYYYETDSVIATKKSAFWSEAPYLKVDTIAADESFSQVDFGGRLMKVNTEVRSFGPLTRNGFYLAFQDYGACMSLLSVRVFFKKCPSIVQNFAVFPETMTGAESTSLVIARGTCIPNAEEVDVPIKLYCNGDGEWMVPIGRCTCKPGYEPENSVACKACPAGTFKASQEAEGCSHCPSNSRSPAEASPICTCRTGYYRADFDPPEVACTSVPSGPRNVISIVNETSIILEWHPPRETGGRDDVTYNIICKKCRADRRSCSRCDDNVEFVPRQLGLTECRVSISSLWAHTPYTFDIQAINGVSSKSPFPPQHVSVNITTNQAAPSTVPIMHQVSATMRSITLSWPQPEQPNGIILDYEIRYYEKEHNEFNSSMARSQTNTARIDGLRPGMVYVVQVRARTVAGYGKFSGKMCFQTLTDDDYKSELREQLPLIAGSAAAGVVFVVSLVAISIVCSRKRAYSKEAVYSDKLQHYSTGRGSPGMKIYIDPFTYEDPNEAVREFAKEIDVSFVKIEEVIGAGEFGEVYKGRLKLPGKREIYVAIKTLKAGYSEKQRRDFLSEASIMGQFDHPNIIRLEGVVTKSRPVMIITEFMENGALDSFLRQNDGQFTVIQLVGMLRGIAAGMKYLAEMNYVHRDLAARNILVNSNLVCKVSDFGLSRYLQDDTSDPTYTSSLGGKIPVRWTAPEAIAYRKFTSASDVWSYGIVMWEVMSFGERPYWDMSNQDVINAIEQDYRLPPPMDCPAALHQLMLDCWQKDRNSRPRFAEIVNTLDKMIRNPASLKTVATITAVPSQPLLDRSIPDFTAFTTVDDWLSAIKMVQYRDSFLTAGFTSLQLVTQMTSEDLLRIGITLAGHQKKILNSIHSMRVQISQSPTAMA
# [11] = molecular target: T3, Ephrin type-B receptor 1 (Homo sapiens); settings: at 10 µM
# [12] = molecular target: T4, Ephrin type-B receptor 2 (Homo sapiens) (UniProt P29323); settings: at 1 µM
# T4 sequence (whole entry): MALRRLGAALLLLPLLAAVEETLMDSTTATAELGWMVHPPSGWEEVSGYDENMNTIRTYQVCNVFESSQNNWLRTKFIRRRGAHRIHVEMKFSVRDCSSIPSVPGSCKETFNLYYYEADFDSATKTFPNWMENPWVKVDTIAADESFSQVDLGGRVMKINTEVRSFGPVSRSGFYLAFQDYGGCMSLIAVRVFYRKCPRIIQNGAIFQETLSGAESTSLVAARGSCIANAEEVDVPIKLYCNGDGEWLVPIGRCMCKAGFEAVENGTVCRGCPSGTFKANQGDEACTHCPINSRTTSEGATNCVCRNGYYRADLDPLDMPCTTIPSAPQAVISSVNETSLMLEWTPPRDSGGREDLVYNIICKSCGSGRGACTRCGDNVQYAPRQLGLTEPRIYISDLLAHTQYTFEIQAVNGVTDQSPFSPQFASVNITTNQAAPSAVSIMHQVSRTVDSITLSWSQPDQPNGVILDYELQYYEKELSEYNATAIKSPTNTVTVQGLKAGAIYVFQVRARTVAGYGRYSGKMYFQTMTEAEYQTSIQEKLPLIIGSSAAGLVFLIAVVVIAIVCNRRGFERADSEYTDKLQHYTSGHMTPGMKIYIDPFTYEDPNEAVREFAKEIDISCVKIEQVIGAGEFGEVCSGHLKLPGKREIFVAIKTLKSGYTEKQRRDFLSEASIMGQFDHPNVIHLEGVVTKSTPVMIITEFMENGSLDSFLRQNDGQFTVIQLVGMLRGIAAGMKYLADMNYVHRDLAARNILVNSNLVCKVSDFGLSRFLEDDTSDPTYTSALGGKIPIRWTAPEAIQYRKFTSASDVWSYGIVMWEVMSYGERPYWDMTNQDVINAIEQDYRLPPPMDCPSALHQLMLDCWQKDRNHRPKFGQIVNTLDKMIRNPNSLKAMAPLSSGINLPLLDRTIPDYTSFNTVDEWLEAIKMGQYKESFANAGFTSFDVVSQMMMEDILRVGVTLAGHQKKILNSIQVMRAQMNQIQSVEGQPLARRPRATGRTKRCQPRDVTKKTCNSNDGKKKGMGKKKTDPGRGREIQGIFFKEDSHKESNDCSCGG
# [13] = molecular target: T4, Ephrin type-B receptor 2 (Homo sapiens); settings: at 10 µM
# [14] = molecular target: T5, Ephrin type-B receptor 3 (Homo sapiens) (UniProt P54753); settings: at 1 µM
# T5 sequence (whole entry): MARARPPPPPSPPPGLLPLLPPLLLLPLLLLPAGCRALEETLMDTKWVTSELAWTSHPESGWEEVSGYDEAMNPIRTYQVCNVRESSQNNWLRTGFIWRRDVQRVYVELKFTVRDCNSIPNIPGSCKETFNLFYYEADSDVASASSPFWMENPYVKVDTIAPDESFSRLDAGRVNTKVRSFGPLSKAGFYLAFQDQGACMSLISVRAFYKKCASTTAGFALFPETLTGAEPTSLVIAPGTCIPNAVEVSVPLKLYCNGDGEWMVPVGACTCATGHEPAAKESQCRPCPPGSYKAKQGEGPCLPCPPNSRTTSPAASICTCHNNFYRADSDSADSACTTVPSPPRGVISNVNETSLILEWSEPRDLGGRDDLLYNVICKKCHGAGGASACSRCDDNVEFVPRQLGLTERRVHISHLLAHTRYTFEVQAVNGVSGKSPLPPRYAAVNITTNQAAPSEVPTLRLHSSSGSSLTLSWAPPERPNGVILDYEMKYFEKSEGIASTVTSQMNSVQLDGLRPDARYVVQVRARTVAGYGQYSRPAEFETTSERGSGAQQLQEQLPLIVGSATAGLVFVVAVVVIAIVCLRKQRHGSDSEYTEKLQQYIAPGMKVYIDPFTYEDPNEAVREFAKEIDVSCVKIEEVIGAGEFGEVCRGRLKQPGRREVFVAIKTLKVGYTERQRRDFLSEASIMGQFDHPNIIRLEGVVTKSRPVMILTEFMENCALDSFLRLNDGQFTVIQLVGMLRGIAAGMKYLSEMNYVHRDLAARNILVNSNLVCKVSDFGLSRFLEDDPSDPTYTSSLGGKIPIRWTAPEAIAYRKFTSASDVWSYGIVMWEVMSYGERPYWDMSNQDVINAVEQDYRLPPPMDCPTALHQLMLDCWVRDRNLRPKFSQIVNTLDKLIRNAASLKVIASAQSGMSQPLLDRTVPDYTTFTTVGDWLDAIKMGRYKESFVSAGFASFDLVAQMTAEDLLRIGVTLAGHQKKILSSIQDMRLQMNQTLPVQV
# [15] = molecular target: T5, Ephrin type-B receptor 3 (Homo sapiens); settings: at 10 µM
# [16] = molecular target: T6, Ephrin type-B receptor 4 (Homo sapiens) (UniProt P54760); settings: at 1 µM
# T6 sequence (whole entry): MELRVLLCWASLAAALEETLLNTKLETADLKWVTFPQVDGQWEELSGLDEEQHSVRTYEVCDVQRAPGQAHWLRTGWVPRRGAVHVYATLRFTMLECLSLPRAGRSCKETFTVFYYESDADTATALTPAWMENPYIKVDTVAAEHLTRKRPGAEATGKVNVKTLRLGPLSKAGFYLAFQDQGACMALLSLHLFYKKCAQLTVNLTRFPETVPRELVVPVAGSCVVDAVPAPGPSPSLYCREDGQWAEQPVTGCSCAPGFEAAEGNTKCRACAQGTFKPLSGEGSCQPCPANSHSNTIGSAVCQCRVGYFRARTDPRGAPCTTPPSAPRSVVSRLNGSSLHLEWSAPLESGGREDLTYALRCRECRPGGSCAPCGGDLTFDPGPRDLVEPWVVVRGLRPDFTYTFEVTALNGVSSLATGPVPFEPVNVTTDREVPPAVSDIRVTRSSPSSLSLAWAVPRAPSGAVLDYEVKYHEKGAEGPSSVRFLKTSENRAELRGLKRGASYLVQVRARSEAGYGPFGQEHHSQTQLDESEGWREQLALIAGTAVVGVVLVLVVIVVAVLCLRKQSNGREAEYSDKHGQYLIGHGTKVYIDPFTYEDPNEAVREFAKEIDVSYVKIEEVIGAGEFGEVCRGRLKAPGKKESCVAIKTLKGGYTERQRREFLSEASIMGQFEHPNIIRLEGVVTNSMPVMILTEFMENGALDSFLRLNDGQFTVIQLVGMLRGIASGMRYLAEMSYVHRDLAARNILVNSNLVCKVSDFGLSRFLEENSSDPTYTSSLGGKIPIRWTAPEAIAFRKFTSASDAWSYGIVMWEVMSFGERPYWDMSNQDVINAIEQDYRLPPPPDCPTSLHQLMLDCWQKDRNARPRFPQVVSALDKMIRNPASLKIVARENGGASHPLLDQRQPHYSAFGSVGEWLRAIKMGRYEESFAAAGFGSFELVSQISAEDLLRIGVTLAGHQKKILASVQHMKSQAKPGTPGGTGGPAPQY
# [17] = molecular target: T6, Ephrin type-B receptor 4 (Homo sapiens); settings: at 10 µM
# [18] = molecular target: Receptor tyrosine-protein kinase erbB-4 (Homo sapiens) (UniProt Q15303); settings: at 1 µM
# [19] = molecular target: Receptor tyrosine-protein kinase erbB-4 (Homo sapiens) (UniProt Q15303); settings: at 10 µM
# [20] = molecular target: Focal adhesion kinase 1 (Homo sapiens) (UniProt Q05397); settings: at 1 µM
# Chain of Receptor tyrosine-protein kinase erbB-4 (Homo sapiens) (Q15303 whole entry): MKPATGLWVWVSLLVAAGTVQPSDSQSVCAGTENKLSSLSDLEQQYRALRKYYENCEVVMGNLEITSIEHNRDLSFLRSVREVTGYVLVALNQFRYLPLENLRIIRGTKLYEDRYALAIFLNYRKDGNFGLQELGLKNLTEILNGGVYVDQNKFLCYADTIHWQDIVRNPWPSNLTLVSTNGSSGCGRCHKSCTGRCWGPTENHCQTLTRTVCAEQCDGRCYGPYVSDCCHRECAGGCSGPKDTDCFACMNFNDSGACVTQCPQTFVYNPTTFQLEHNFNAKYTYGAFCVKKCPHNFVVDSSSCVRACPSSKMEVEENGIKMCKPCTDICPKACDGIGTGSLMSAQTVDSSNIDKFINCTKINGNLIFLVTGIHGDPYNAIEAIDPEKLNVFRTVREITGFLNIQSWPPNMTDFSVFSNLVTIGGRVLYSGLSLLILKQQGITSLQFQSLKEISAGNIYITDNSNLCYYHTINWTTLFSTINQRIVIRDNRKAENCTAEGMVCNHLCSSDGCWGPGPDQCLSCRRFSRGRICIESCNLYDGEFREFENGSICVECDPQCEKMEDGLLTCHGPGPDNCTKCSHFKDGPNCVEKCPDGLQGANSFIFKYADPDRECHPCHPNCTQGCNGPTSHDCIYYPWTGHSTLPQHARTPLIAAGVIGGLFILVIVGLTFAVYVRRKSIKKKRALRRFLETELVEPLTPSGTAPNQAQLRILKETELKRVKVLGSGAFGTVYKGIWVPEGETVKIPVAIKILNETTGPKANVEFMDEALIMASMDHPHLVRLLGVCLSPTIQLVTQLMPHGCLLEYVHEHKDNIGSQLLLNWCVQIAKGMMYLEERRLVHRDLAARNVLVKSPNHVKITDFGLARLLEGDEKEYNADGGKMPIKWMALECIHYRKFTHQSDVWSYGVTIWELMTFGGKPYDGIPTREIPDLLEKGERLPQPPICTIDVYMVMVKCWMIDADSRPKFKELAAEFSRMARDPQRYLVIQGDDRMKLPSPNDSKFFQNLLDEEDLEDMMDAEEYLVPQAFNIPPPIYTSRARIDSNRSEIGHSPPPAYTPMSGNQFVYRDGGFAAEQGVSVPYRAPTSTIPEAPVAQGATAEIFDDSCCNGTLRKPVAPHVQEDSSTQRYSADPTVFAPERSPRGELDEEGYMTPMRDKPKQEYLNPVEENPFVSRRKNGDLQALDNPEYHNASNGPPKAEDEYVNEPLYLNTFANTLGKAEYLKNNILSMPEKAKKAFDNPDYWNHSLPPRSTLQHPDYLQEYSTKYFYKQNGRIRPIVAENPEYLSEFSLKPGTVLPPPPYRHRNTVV
# Chain of Ephrin type-A receptor 4 (Homo sapiens) (P54764 whole entry): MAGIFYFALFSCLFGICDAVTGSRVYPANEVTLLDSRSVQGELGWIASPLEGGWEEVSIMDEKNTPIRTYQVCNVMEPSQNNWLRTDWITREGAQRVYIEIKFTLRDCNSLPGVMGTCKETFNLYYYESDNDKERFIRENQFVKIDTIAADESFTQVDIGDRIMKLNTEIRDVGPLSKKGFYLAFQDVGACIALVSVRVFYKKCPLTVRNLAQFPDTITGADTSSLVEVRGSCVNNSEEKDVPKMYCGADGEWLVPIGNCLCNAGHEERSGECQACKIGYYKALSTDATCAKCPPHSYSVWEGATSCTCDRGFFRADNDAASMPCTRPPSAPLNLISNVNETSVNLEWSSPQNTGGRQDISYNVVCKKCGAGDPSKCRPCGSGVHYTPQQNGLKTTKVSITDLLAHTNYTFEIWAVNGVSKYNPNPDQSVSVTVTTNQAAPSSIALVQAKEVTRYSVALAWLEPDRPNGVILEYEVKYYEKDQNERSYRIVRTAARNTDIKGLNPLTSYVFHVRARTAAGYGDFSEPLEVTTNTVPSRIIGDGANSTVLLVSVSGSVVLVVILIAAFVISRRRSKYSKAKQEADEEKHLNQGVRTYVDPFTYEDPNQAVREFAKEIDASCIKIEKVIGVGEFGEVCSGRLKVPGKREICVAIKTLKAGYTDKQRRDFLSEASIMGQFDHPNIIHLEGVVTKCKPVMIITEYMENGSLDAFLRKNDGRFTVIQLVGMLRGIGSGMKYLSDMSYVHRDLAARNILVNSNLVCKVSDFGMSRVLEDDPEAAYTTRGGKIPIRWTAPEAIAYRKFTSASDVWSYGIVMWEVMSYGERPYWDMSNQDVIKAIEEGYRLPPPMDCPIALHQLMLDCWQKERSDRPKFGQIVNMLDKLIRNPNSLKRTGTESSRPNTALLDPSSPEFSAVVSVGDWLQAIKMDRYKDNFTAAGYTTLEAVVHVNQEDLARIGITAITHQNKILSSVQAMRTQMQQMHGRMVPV
# Chain of Ephrin type-A receptor 7 (Homo sapiens) (Q15375 28-998 limits assumed): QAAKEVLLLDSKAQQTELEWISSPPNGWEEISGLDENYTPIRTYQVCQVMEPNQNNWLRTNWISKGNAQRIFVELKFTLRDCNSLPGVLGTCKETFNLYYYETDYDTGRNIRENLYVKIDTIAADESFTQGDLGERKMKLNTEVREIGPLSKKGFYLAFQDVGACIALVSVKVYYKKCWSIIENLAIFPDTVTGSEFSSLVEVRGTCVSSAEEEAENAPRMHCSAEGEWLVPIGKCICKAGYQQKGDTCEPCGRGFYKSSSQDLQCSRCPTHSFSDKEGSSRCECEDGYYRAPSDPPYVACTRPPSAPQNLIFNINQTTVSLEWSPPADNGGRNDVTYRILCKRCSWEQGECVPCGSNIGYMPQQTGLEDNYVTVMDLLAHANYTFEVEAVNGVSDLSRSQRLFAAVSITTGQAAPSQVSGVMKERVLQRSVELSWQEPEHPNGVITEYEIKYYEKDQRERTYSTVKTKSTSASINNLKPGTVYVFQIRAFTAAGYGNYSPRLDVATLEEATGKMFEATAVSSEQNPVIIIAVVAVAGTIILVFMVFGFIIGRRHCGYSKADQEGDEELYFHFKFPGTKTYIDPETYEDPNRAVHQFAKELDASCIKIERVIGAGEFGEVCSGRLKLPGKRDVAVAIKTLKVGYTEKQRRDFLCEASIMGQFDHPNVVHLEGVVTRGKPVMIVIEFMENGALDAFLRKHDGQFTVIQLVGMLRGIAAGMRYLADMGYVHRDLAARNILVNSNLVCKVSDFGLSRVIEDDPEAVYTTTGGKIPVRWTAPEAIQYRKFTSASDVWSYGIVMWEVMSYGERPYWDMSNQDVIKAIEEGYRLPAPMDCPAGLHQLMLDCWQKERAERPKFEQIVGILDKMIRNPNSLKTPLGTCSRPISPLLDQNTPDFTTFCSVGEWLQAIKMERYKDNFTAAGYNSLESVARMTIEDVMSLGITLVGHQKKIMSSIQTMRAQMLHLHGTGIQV
# Chain of Ephrin type-A receptor 5 (Homo sapiens) (P54756 whole entry): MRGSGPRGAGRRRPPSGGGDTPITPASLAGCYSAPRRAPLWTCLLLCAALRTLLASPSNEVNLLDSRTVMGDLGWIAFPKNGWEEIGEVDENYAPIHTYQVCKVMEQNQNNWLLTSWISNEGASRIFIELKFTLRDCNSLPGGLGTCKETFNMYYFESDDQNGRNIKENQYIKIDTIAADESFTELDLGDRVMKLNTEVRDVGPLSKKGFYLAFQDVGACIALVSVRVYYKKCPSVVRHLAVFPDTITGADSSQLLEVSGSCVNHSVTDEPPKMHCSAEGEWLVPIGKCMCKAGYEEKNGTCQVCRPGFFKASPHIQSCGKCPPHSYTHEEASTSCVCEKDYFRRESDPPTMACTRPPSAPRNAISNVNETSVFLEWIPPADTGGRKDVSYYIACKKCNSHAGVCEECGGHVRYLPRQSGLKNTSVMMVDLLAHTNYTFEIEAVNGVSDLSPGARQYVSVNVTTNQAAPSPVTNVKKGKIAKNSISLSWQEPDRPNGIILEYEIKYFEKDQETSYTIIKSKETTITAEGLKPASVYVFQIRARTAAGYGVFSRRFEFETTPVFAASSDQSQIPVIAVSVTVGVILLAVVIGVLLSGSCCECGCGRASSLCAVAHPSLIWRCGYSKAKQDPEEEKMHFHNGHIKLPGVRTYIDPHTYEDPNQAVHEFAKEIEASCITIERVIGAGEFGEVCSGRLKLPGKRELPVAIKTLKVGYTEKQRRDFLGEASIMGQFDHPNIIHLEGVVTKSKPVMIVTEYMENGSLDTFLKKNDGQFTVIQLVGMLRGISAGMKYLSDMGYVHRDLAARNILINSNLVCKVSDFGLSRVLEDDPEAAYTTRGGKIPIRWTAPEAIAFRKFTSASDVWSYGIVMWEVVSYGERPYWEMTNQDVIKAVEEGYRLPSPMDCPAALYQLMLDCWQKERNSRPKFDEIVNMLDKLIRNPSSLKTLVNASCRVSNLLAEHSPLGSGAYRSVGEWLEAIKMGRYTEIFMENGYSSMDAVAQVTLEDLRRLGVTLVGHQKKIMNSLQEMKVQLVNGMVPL
smiles,measurement,setting,value
Ic1cccc(CSc2nnc(-c3ccncc3)o2)c1,residual activity,[1],83%
same,residual activity,[2],104%
same,residual activity,[3],103%
same,residual activity,[4],106%
same,residual activity,[5],99%
same,residual activity,[6],88%
same,residual activity,[7],81%
same,residual activity,[8],89%
same,residual activity,[9],87%
same,residual activity,[10],95%
same,residual activity,[11],84%
same,residual activity,[12],106%
same,residual activity,[13],109%
same,residual activity,[14],104% (inactive)
same,residual activity,[15],101%
same,residual activity,[16],84%
same,residual activity,[17],84%
same,residual activity,[18],94%
same,residual activity,[19],91%
same,residual activity,[20],96%
